The test system of one assay is NIH3T3. The assay is described as follows: qHTS assay to identify novel small-molecules to repurpose for Merkel cell carcinoma treatment (AID 1296009). Further: nearly all actives have a fitted effect of over 60% in size. Conditions: MCC and control cell lines, CellTiter-Glo viability, 72 h; at 44.8 µM (top of the series) unless noted. Summed up: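 qHTS format: cells treated with library compounds in DMSO across 8 (NPC) or 11 (MIPE) concentrations. Readout after 72 hr at 37 degree celsius was CellTiter-Glo luminescence.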
For orientation: Quantitative high-throughput screening tests each substance at several concentrations.

The next assay concerns C33A. The experiment in a line: Primary qHTS to identify gynecologic anti-cancer compounds using libraries of approved drugs and bioactive compounds (AID 1345084). Further: nearly all actives have a fitted effect of over 55% in size. Further: potency means the concentration at half of the fitted maximal effect. On activity change, negative = cytotoxicity: on the % scale 0 is the no-effect control and ±100 the full control effect. To be noted: Gynecologic cancer cell panel viability, ATPlite luminescence, 48 h; series mostly up to 57.5 µM. Put shortly: (§1)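 Five-concentration response, 48 h; readout is ATP-driven luciferase luminescence.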
For another assay, the system named is CASKI. The description is as above. Conditions: Gynecologic cancer cell panel viability, ATPlite luminescence, 48 h; series mostly up to 57.5 µM. Put shortly:
as §1

The subject of another assay is Es-2. The assay is described as above. To be noted: Gynecologic cancer cell panel viability, ATPlite luminescence, 48 h; series mostly up to 57.5 µM. Summed up: as §1
The next assay concerns HeLa. Described as above. To be noted: Gynecologic cancer cell panel viability, ATPlite luminescence, 48 h; series mostly up to 57.5 µM. Put shortly:
as §1
(ATP-based viability assays read luminescence as a measure of living cells.)

Another assay concerns Hek293T. The description is as above. Conditions: Gynecologic cancer cell panel viability, ATPlite luminescence, 48 h, control line for the selectivity index; series mostly up to 57.5 µM. Summed up:
as §1

The subject of another assay is JEG-3. Described as above. Conditions: Gynecologic cancer cell panel viability, ATPlite luminescence, 48 h; series mostly up to 57.5 µM. Summed up:
as §1

Another assay deals with OV90. The description is as above. To be noted: Gynecologic cancer cell panel viability, ATPlite luminescence, 48 h; series mostly up to 57.5 µM. Put shortly: as §1
The next assay has as its system PA-1. The assay is described as above. Conditions: Gynecologic cancer cell panel viability, ATPlite luminescence, 48 h; series mostly up to 57.5 µM. Summed up:
as §1

Another assay has as its system SKOV3. The assay is described as above. To be noted: Gynecologic cancer cell panel viability, ATPlite luminescence, 48 h; series mostly up to 57.5 µM. Summed up: as §1
Another assay deals with Tov-21-G. Described as above. Conditions: Gynecologic cancer cell panel viability, ATPlite luminescence, 48 h; series mostly up to 57.5 µM. Summed up: as §1
A further assay deals with Tov112D. Described as above. To be noted: Gynecologic cancer cell panel viability, ATPlite luminescence, 48 h; series mostly up to 57.5 µM. Summed up: as §1
For a further assay, the system named is CAOV3. Described as above. Conditions: Gynecologic cancer cell panel viability, ATPlite luminescence, 48 h; series mostly up to 57.5 µM. Put shortly:
as §1

For 15 molecules, outcome, Potency and activity change, negative = cytotoxicity results are on record in PubChem BioAssay (NCATS).

The structures appear in SMILES notation. Records with an inconclusive call do not appear. Unmarked numbers belong to inactive results. Calls of active or inactive are those of the source. The call rests on the fitted dose curve; in most records, active means well fitted curve in the direction sought with a large enough effect; inconclusive means small, poorly fitted or top-dose-only effect, or another doubt; inactive means no such curve, though single readings can be large; an effect the other way counts as inactive or inconclusive.

In the case of `O=S(=O)(Nc1ccc(C(O)(C(F)(F)F)C(F)(F)F)cc1)c1cccs1`, in the assay with NIH3T3, the molecule was called inactive. For the same molecule, the Potency result with C33A, in the assay on CASKI, in the assay on Es-2, in the assay on HeLa, in the assay with Hek293T and in the assay on JEG-3 was “inactive” each time. Moreover, the Potency result in the assay with OV90, with PA-1, in the assay with SKOV3, in the assay on Tov-21-G and in the assay on Tov112D was “inactive” in each case.
Regarding `C=CC(C)(CC/C=C(\C)CC/C=C(\C)CC(O)/C=C(\C)C(=O)O)O[C@@H]1O[C@H](CO)[C@@H](O)[C@H](O)[C@H]1O[C@@H]1O[C@H](CO)[C@@H](O)[C@H](O)[C@H]1O` (stereo not given in full), in the assay with NIH3T3, the outcome is “inactive [at 17.4 µM]”. In addition, the Potency entry in the assay on C33A, with CASKI, with Es-2, in the assay on HeLa, in the assay on Hek293T and with JEG-3 was “inactive” each time. Besides, the Potency entry with OV90, in the assay with PA-1, in the assay with SKOV3, in the assay with Tov-21-G and with Tov112D was “inactive” throughout.
Regarding `O=C(/C=C/c1ccc(O)cc1)OC[C@H]1O[C@@H](OC(=O)/C=C/c2ccccc2)[C@H](O)[C@@H](O)[C@@H]1O`, the outcome in the assay on NIH3T3 is “inactive [at 17.4 µM]”. The Potency result in the assay on C33A, in the assay with CASKI, in the assay on Es-2, in the assay on HeLa, in the assay on Hek293T and in the assay on JEG-3 was “inactive” each time. Besides, the Potency result with OV90, with PA-1, in the assay with SKOV3, in the assay on Tov-21-G and with Tov112D was “inactive” each time.
With `Clc1ccc2c(c1)C1=NCCN1c1c(-c3noc(C4CC4)n3)ncn1-2`, the result with NIH3T3 was inactive. The Potency result with C33A, in the assay with CASKI, in the assay with Es-2, with Hek293T, in the assay on JEG-3 and with OV90 was “inactive” throughout. In addition, the Potency entry with PA-1, in the assay with SKOV3, with Tov-21-G and in the assay with Tov112D was “inactive” each time. In the assay on HeLa, the Potency is 3.16 µM (active).
On to `Cc1c(N2C(=O)c3ccc(C(=O)O)cc3C2=O)c(=O)n(-c2ccccc2)n1C`, for which the molecule was classed as inactive in the assay on NIH3T3. In addition, the Potency result in the assay with C33A, in the assay with CASKI, in the assay on Es-2, with HeLa, in the assay on Hek293T and with JEG-3 was “inactive” throughout. The Potency result in the assay with OV90, with PA-1, in the assay on SKOV3, in the assay on Tov-21-G and with Tov112D was “inactive” throughout.
In the case of `NC(=O)c1cccc(-c2cc(O)cc(OC(=O)NC3CCCCC3)c2)c1`, the Potency result in the assay on C33A, in the assay on CAOV3, with CASKI, in the assay with Es-2, in the assay on HeLa and with Hek293T was “inactive” in each case. Further, the Potency result in the assay with JEG-3, in the assay on OV90, with PA-1, in the assay with SKOV3, in the assay on Tov-21-G and with Tov112D was “inactive” in each case.
Consider `C[C@@H]1CC[C@]2(C)C(C[C@@H](O)[C@H](O)[C@]23CO3)[C@@]1(C)CCc1ccoc1` (stereo not given in full), for which the Potency entry in the assay with C33A, in the assay with CAOV3, in the assay with CASKI, in the assay with Es-2, in the assay on HeLa and with Hek293T was “inactive” throughout. Also, the Potency result in the assay with JEG-3, in the assay on OV90, in the assay with PA-1, in the assay with SKOV3, in the assay on Tov-21-G and with Tov112D was “inactive” in each case.
Consider `COC(=O)[C@]12C(=O)C(C)=C(O)[C@@]1(C)C(C)=CC1[C@@]34CC[C@@H](OC(C)=O)C(C)(C)C3[C@H](C[C@]12C)OC4=O` (stereo not given in full), for which the Potency entry in the assay with C33A, in the assay on CAOV3, with CASKI, in the assay with Es-2, with HeLa and in the assay on Hek293T was “inactive” throughout. The Potency result with JEG-3, with OV90, in the assay on PA-1, with SKOV3, with Tov-21-G and in the assay with Tov112D was “inactive” in each case.
Consider `Cc1c(CN(C)C(=O)/C=C/c2cnc3c(c2)CCC(=O)N3)oc2ccccc12`, for which the Potency result with C33A, in the assay on CAOV3, in the assay on CASKI, in the assay with Es-2, in the assay with HeLa and in the assay on Hek293T was “inactive” throughout. Also, the Potency entry in the assay with JEG-3, in the assay on OV90, with PA-1, in the assay on SKOV3, with Tov-21-G and in the assay on Tov112D was “inactive” each time.
With `C[C@@H]1O[C@@H](O[C@H]2[C@H](O[C@H]3CC[C@@]4(C)C(CC[C@]5(C)C4CC=C4[C@@H]6CC(C)(C)CC[C@]6(C(=O)O)CC[C@]45C)[C@]3(C)CO)OC[C@H](O)[C@@H]2O)[C@H](O)[C@H](O[C@@H]2OC[C@@H](O)[C@H](O)[C@H]2O)[C@H]1O` (stereo not given in full), the activity change, negative = cytotoxicity was -12% [at 11.6 µM] in the assay with C33A; -8% [at 11.6 µM] in the assay with CAOV3; -1.75% [at 11.6 µM] in the assay on CASKI; -1.5% [at 11.6 µM] in the assay on Es-2; 14.3% [at 11.6 µM] in the assay on HeLa; -9.01% [at 11.6 µM] with Hek293T. Besides, the activity change, negative = cytotoxicity was -2.58% [at 11.6 µM] with JEG-3; -5.88% [at 11.6 µM] in the assay on OV90; -2.5% [at 11.6 µM] in the assay on PA-1; -0.901% [at 11.6 µM] in the assay on SKOV3; -4.57% [at 11.6 µM] in the assay on Tov-21-G; 4.64% [at 11.6 µM] in the assay on Tov112D.
In the case of `NC(Cc1c[nH]c2ccccc12)C(=O)NC(CCC(=O)O)C(=O)O` (stereo not given), the Potency entry in the assay on C33A, with CAOV3, with CASKI, in the assay with Es-2, with HeLa and with Hek293T was “inactive” in each case. Also, the Potency entry in the assay with JEG-3, in the assay on OV90, in the assay on PA-1, in the assay on SKOV3, in the assay with Tov-21-G and in the assay with Tov112D was “inactive” each time.
For the molecule `CCOc1c2c(c(OCC)c3ccccc13)C(=O)N(c1ccc(CC(=O)NS(=O)(=O)c3ccccc3)cc1)C2`, the Potency entry in the assay on C33A, in the assay with CAOV3, in the assay with CASKI, in the assay on Es-2, in the assay on HeLa and with Hek293T was “inactive” throughout. Besides, the Potency entry in the assay on JEG-3, in the assay on OV90, in the assay on PA-1, in the assay with SKOV3, with Tov-21-G and in the assay on Tov112D was “inactive” in each case.
Take `COc1ccc2c3c1O[C@H]1C[C@@H](O)C=C[C@@]31CCN(C)C2`: the Potency entry with C33A, in the assay on CAOV3, in the assay on CASKI, in the assay on Es-2, in the assay on HeLa and with Hek293T was “inactive” throughout. For the same molecule, the Potency entry with JEG-3, in the assay with OV90, with PA-1, in the assay with SKOV3, in the assay on Tov-21-G and in the assay with Tov112D was “inactive” each time.
Regarding `COc1c2c(c(C)c3c1C(=O)OC3)OC1(C)CC(O)C3(O)C(C)(C)OC(=O)CCC3(C)C1C2` (stereo not given), the Potency entry with C33A, with CAOV3, with CASKI, in the assay on Es-2, with HeLa and in the assay with Hek293T was “inactive” throughout. Also, the Potency result with JEG-3, in the assay on OV90, in the assay with PA-1, in the assay on SKOV3, with Tov-21-G and in the assay with Tov112D was “inactive” each time.
With `CC1(C)C(O)CCC2(C)C1C(O)C=C1COC(=O)C12O` (stereo not given), the Potency result in the assay on C33A, in the assay with CAOV3, in the assay with CASKI, in the assay with Es-2, in the assay on HeLa and with Hek293T was “inactive” in each case. Besides, the Potency result in the assay with JEG-3, in the assay on OV90, with PA-1, with SKOV3, in the assay on Tov-21-G and with Tov112D was “inactive” each time.
